The values that follow come from PubChem BioAssay (EPA / NIEHS).

Each structure is given as a SMILES string. Several values for one entry are separate records, joined by “and”; a condition that tells them apart may be missing. Equal values may be shown once. More than one record can exist for a structure, and the calls need not agree. Activity calls are given as the source filed them. How the source made its calls: active means hit-call score of the fitted dose curve at least 0.9, where 1 is the maximum; inactive means score below 0.9.

Assay [1] in a line: ATG_GLI_CIS: Attagene CIS-FACTORIAL HepG2 Assay for human Zinc Finger Protein GLI1 (AID 2282945). As to conditions: HepG2, Attagene cis-factorial reporter mRNA, GLI element; actives raise or lower the signal. Put shortly:
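Bidirectional curve fits relative to DMSO, using reporter mRNA levels from RT-PCR plus capillary electrophoresis. Cells were HepG2 transiently carrying cis-regulated reporter constructs, harvested 24 h after dosing.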

A short description of assay [2]: ATG_ISRE_CIS: Attagene CIS-FACTORIAL HepG2 Assay for human Interferon Regulatory Factor 1 (IRF1) binding to an Interferon-Stimulated Response Element (ISRE) (AID 2282948). As to conditions: HepG2 ISRE cis-reporter (Attagene), mRNA transcription readout; actives raise or lower the signal. Summed up: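 Uses HepG2 liver cells transfected with cis-regulated reporters and measures mRNA 24 h post-dosing through RT-PCR, primer-extension labelling and capillary electrophoresis, with DMSO as negative control.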

The nature of assay [3]: ATG_M_32_CIS: Attagene CIS-FACTORIAL HepG2 Assay for M32 Transcription Factor (Internal Marker) (AID 2282949).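 Further: background control marker of the multiplexed CIS panel rather than a real target.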 As to conditions: HepG2 Attagene cis-factorial M32 reporter, mRNA; actives raise or lower the signal. Summed up:
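Transient MRTU transfection of HepG2; 24 h compound treatment; TriZol RNA, oligo(dT) RT, reporter PCR, 6-FAM primer extension, HpaI cut, CE. Gain/loss of signal vs DMSO.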

Assay [4] can be described thus: ATG_M_06_CIS: Attagene CIS-FACTORIAL HepG2 Assay for M06 Transcription Factor (Internal Marker) (AID 2282950). As to conditions: HepG2 Attagene CIS-FACTORIAL M06 internal marker reporter; actives raise or lower the signal. Put shortly: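 HepG2 liver cells, 24 h exposure. Reporter transcripts from transfected cis-element constructs quantified by RT-PCR/capillary electrophoresis fluorescence. Bidirectional curve fit against DMSO.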

Assay [5] has as its target Hypoxia-inducible factor 1-alpha (Homo sapiens) (UniProt Q16665). As to the kind of experiment: ATG_HIF1a_CIS: Attagene CIS-FACTORIAL HepG2 Assay for human Hypoxia Inducible Factor 1 (HIF1A) (AID 2282951). As to conditions: HepG2 Attagene cis-factorial HIF1a reporter transcription; actives raise or lower the signal. Put shortly:
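After 24 h chemical exposure of reporter-transfected HepG2 cells, reporter cDNA was PCR-amplified, labelled by 6-FAM primer extension (2 min 95 C, 20 s 68 C, 10 min 72 C), HpaI-cut (2 h, 37 C) and analysed by CE.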

Assay [6] has as its target Hepatocyte nuclear factor 6 (Homo sapiens) (UniProt Q9UBC0). Put plainly: ATG_HNF6_CIS: Attagene CIS-FACTORIAL HepG2 Assay for human Hepatocyte Nuclear Factor 6 (HNF6) (AID 2282952). As to conditions: HepG2 Attagene cis-factorial HNF6 reporter transcription; actives raise or lower the signal. Summed up:
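Endogenous transcription factor activity in human HepG2 liver cells was captured through cis-regulated reporter constructs. After 24 h treatment, reporter mRNA was measured by RT-PCR with capillary electrophoresis, and activity was fitted in both directions relative to DMSO.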

Assay [7] in a line: ATG_MRE_CIS: Attagene CIS-FACTORIAL HepG2 Assay for human Metal Responsive Element (MRE) (AID 2282954). As to conditions: HepG2 MRE cis-reporter transcription, Attagene multiplex; actives raise or lower the signal. Put shortly: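 Multiplexed cis-reporter assay in human HepG2 liver cells, 24 h incubation with test chemical. Reporter transcripts measured by RT-PCR and capillary electrophoresis; values from bidirectional curve fitting versus DMSO.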

Assay [8] addresses Bile acid receptor (Homo sapiens) (UniProt Q96RI1). Put plainly: ATG_IR1_CIS: Attagene CIS-FACTORIAL HepG2 Assay for human Nuclear Receptor Subfamily 1 Group H Member 4 (NR1H4), IR1 submotif (AID 2282946). As to conditions: IR1 reporter transcription, actives raise or lower the signal. Summed up:
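HepG2 cells transiently transfected with multiplexed cis-element reporter units read endogenous transcription factor activity. After 24 h compound exposure, reporter mRNA was quantified by RT-PCR, fluorescent labelling, HpaI digestion and capillary electrophoresis; bidirectional fitting versus DMSO baseline.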

Assay [9] is described as follows: ATG_GRE_CIS: Attagene CIS-FACTORIAL HepG2 Assay for human Glucocorticoid Response Elements (GRE) (AID 2282947). As to conditions: HepG2 GRE cis-reporter, Attagene multiplex mRNA; actives raise or lower the signal. Summed up:
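Multiplexed cis-reporter mRNA induction, HepG2, 24 h post-dose. RT-PCR, FAM-labelled, HpaI-digested amplicons by CE. Bidirectional fit vs DMSO.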

Assay [10] addresses Heat shock factor protein 1 (Homo sapiens) (UniProt Q00613). As to the kind of experiment: ATG_HSE_CIS: Attagene CIS-FACTORIAL HepG2 Assay for human Heat Shock Transcription Factor 1 (HSE) (AID 2282953). As to conditions: HepG2 HSE cis-reporter, Attagene RNA transcription; actives raise or lower the signal. Put shortly: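 Endogenous transcription factor activity captured via cis-promoter reporter units transfected into HepG2; treatment lasted 24 h. Fluorescence intensity of reporter fragments analysed with bidirectional curve fitting, DMSO baseline.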

Sequence of Heat shock factor protein 1 (Homo sapiens) (Q00613 whole entry, looked up, the tested form may be a part): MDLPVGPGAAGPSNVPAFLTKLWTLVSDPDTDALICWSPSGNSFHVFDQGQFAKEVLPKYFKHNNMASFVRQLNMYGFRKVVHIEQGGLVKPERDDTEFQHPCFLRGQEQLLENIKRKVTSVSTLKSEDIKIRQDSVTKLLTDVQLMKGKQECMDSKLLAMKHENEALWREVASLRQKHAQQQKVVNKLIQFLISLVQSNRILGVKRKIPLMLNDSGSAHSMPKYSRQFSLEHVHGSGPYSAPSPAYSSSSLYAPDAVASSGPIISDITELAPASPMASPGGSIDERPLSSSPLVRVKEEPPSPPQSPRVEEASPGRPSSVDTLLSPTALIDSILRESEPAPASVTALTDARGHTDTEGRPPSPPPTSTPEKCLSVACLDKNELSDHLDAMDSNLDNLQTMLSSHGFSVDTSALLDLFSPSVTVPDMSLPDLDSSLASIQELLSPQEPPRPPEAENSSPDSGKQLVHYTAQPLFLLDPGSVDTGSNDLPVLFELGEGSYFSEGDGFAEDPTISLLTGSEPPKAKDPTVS
Sequence of Hepatocyte nuclear factor 6 (Homo sapiens) (Q9UBC0 whole entry, looked up): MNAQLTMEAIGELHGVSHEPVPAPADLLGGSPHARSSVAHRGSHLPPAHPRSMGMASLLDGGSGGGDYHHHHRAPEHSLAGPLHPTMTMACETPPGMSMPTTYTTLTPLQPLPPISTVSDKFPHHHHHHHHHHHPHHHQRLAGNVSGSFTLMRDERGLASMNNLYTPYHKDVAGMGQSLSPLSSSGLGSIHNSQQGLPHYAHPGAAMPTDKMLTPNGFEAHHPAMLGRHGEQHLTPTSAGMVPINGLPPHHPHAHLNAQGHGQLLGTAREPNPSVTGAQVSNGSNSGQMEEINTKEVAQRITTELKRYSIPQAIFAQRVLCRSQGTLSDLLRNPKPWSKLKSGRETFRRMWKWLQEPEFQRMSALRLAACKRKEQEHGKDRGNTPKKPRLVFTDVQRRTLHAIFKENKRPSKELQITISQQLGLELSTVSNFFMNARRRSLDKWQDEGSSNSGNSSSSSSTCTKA
Sequence of Hypoxia-inducible factor 1-alpha (Homo sapiens) (Q16665 whole entry, looked up): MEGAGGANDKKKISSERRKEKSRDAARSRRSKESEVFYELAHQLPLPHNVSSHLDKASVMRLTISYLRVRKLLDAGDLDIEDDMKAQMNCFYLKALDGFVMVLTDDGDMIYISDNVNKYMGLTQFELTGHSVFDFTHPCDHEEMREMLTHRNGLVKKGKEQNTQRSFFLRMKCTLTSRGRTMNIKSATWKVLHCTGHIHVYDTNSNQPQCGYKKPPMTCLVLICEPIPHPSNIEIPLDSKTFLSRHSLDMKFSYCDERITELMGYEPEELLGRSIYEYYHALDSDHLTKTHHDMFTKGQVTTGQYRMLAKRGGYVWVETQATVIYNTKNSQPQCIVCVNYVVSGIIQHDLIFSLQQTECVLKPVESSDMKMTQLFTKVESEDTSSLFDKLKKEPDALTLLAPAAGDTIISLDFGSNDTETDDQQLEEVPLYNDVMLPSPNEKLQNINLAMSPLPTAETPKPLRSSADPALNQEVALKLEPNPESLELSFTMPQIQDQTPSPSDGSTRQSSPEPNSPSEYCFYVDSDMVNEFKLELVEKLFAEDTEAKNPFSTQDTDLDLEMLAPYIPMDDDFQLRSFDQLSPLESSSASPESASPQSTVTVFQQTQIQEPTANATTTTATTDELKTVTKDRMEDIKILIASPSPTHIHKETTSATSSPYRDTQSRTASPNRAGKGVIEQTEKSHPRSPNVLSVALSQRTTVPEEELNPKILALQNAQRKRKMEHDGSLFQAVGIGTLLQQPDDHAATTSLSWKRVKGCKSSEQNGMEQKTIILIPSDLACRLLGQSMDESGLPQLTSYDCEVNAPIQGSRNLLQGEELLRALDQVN
Sequence of Bile acid receptor (Homo sapiens) (Q96RI1 whole entry, looked up): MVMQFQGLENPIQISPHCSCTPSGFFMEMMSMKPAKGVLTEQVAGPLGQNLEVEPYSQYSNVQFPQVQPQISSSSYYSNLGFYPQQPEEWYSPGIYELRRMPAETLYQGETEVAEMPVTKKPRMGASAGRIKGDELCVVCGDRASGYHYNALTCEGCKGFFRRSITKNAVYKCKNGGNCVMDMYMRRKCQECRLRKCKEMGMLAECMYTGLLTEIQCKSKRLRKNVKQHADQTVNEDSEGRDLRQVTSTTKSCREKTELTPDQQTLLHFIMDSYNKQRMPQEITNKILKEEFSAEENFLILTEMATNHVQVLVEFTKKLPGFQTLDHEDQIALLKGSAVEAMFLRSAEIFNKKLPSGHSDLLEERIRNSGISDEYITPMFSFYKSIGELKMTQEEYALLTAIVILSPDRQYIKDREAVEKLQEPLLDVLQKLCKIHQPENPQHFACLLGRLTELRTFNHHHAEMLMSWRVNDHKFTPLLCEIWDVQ

Regarding `Oc1ccccc1-c1ccccc1`, the AC50 in assay [1] was 23 µM (active); in assay [2], 68.5 µM (active); in [7], 65.7 µM (active). Also, the molecule was classed as inactive in assay [1], in [2], in assay [3], in assay [4], in [5] and in assay [6]. For the same molecule, the result in assay [7] was inactive.

For `COc1ccc(C(c2ccc(OC)cc2)C(Cl)(Cl)Cl)cc1`, the molecule was classed as inactive in assay [1], in assay [8], in assay [9], in assay [2], in assay [3] and in assay [4]. Also, the molecule was called inactive in assay [5], in assay [6], in assay [10] and in assay [7]. The AC50 in assay [8] is 21.6 µM (active); in assay [5], 3.88 µM (active); in [7], 65.1 µM (active) and 15.6 µM (active) and 11.9 µM (active).

For the molecule `CNC(=O)ON=CC(C)(C)SC`, the outcome in assay [1], in assay [8], in [9], in assay [2], in assay [3] and in assay [4] was inactive. Besides, the molecule was called inactive in assay [5], in assay [6] and in [7]. Further, the AC50 in [2] is 167 µM (active).

On to `COC(=O)C(C)Oc1ccc(Oc2ccc(Cl)cc2Cl)cc1` (configuration not stated), for which the call in assay [1], in [8], in assay [9], in [2], in assay [3] and in assay [4] was inactive. In addition, the call in [5], in [6] and in [7] was inactive. Also, the AC50 in assay [8] was 76.5 µM (active).

Consider `COC(=O)c1ccccc1C(=O)OC`, for which the molecule was classed as inactive in assay [1], in [8], in assay [9], in assay [2], in [3] and in [4]. For the same molecule, the molecule was called inactive in assay [5], in assay [6] and in assay [7].

Turning to `CCCCNC(=O)n1c(NC(=O)OC)nc2ccccc21`, the molecule was classed as inactive in assay [1], in assay [8], in assay [9], in [2], in assay [3] and in assay [4]. Also, the result in [5], in [6], in [10] and in [7] was inactive.

For the molecule `C=CC1(C)OC(=O)N(c2cc(Cl)cc(Cl)c2)C1=O` (configuration not stated), the molecule was classed as inactive in [1], in [8], in [9], in assay [2], in assay [3] and in assay [4]. The molecule was classed as inactive in [5], in [6], in [10] and in [7].

In the case of `COP(N)(=O)SC` (configuration not stated), the result in assay [1], in [8], in assay [9], in [2], in assay [3] and in assay [4] was inactive. In addition, the molecule was classed as inactive in [5], in assay [6], in assay [10] and in [7].

Regarding `CCON=C(CC)C1=C(O)CC(c2c(C)cc(C)cc2C)CC1=O` (configuration not stated), the call in [1], in assay [8], in [9], in assay [2], in [3] and in [4] was inactive. Moreover, the outcome in assay [5], in assay [6] and in assay [7] was inactive.

For `Cc1ccc(-c2c(Cl)nc(C#N)n2S(=O)(=O)N(C)C)cc1`, the outcome in assay [1], in assay [8], in [9], in [2], in [3] and in assay [4] was inactive. Besides, the molecule was classed as inactive in assay [5], in assay [6] and in assay [7].

Take `COC(=O)N(OC)c1ccccc1COc1ccn(-c2ccc(Cl)cc2)n1`: the molecule was classed as inactive in assay [1], in assay [8], in assay [9], in [2], in [3] and in assay [4]. For the same molecule, the outcome in assay [5] and in [6] was inactive. Moreover, in assay [7], the AC50 is 2.65 µM (active).

Regarding `CCCCNC(=O)OCC#CI`, the AC50 is 51.8 µM (active) in assay [1], 160 µM (active) in assay [8], 33 µM (active) in [2] and 35.9 µM (active) in assay [7]. Besides, the molecule was called inactive in assay [1], in assay [8], in assay [9], in [2], in assay [3] and in assay [4]. Besides, the result in assay [5], in assay [6] and in assay [7] was inactive.
